Shown are actives, neighbours in structure and some others; about 2.4% of the full set was active somewhere.
Tau filament bind: binds recombinant human tau filaments | recombinant tau filaments, thioflavin S fluorescence, 15 h; filaments grown with octadecylsulfate alongside compound | 2% of 71,000 active | P10636 | AID 596 | Potency, µM (top dose mostly 57.1 µM), for the others: at the highest dose activity change, negative = inhibition;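 also: % is scaled to controls: 0 for no effect and ±100 for the full control effect; actives lower thioflavin S fluorescence by blocking filaments or displacing dye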
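Quantitative HTS: thioflavine S signal from ODS-induced tau filaments, excited at 450 nm, emission 510 nm. Conditions: 1 uM tau, 30 uM ODS, 15 h at 37 C, pH 7.4.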
ALOX15B inhib: blocks human 15-lipoxygenase 2 activity | O15296 | purified 15hLO-2, xylenol orange hydroperoxide absorbance | Potency, µM (doses to about 57.1 µM), for the others: at the top dose activity change, negative = inhibition, most hits filed as inhibitors | 0.56% of 110,000 active | AID 881; also: % is scaled to controls: 0 for no effect and ±100 for the full control effect; nearly all actives have a fitted effect of over 60% in size
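Read-out: hydroperoxide product oxidises ferrous iron, measured as xylenol orange complex via the 573-to-405 nm absorbance ratio after 30 min. Reaction: 50 nM enzyme, 15 min compound preincubation, 45 uM arachidonic acid, 90 min RT, Hepes pH 7.5 with Triton X-100.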
Hsp90 Hop PPI: changes Hsp90-Hop TPR2A binding signal, up or down; AlphaScreen TPR2A-His6 binding biotin-Hsp90 C-terminal peptide; Potency, µM (doses to about 57 µM), for the others: at the highest dose activity change, negative = inhibition; 0.44% of 71,000 active; active = well fitted curve in either direction with a large enough effect; inconclusive = small, poorly fitted or top-dose-only effect, or another doubt; also: % is scaled to controls: 0 for no effect and ±100 for the full control effect
Casp1 inh: allosteric or competitive inhibitors of human caspase-1. P29466. Caspase-1 enzyme, Ac-WEHD-AFC fluorogenic rate. Potency, µM (top dose mostly 57.5 µM), for the others: at the highest dose activity change, negative = inhibition, actives largely listed as inhibitors. 0.03% of 75,000 active;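 also: plate controls were vehicle for no effect and no substrate for full effect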
Casp7 inh: blocks human caspase-7 allosterically or competitively; P55210; recombinant caspase-7, Ac-DEVD-AFC fluorescence rate; Potency, µM (doses to about 57.5 µM), without a hit: top-dose activity change, negative = inhibition, hits mostly inhibitors; 0.02% of 75,000 active; active = well fitted inhibition curve with a large enough effect in the main read-out, with a control signal flat, not every such curve was filed as active; inconclusive = small, poorly fitted or top-dose-only effect, or a change in a side signal; also: % of control where 0% means no effect
ALOX15 inhib: 15-hLO (ALOX15) enzyme inhibition | P16050 | purified 15hLO-1, xylenol orange hydroperoxide absorbance | Potency, µM (titrated, usually from 57.1 µM), inactives show top-dose activity change, negative = inhibition, actives largely listed as inhibitors | 1.4% of 74,000 active | AID 887; also: % is scaled to controls: 0 for no effect and ±100 for the full control effect; nearly all actives have a fitted effect of over 55% in size
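Readout: Fe(III)-xylenol orange absorbance, 573-to-405 nm ratio as reaction progress. Enzyme 40 nM purified human 15hLO-1, substrate 50 uM arachidonic acid, 6 min RT after 15 min compound preincubation; Hepes pH 7.5 buffer with Triton X-100.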
* marks the source's active call; other numbers are inactive results; i = inactive; ? = inconclusive; . = no result given; ! = not active in a repeat; [ ] = remark or other dose. Unless noted, calls follow the shape of the dose curve; as a rule, active = well fitted curve in the direction sought with a large enough effect; inconclusive = small, poorly fitted or top-dose-only effect, or another doubt; inactive = no such curve, though single readings can be large; an effect the other way counts as inactive or inconclusive. Potency is read from the fitted curve at half-maximal effect.

SMILES | Tau filament bind | ALOX15B inhib | Hsp90 Hop PPI | Casp1 inh | Casp7 inh | ALOX15 inhib
Cc1ccnc(N2C(=O)c3ccccc3C2Nc2ccccc2Cl)c1 (stereo not drawn) | 192.0% | . | 19.9% | -4.4% | -3.1% | -4.3%
Cc1nc(NCc2ccccc2)c2nc(-c3ccccc3)n(CC(C)(C)CN(C)C)c2n1 | 23.0% | 47.7% | -3.8% | 3.0% | -0.3% | 3.98µM*
COc1ccc(C(=O)N2CCC3(CCN(C(=O)Nc4cccc(F)c4)CC3)CC2)cc1 | 6.9% | 3.9% | -1.0% | -2.6% | -0.2% | 7.9%
O=C(CN1CCCC1)NCC12CC3CC(CC(C3)C1)C2 | 31.6µM* | 14.8% | -8.7% | 1.8% | -1.1% | 7.4%
Nc1ccc2c(c1)C(=O)c1ccccc1C2=O | 1.58µM* | -6.5% | -9.0% | -2.9% | -3.1% | -10.8%
COC(=O)c1[nH]c2ccc(C)cc2c1NC(=O)Nc1ccccc1OC | i | -17.1% | 0.1% | -4.5% | -3.7% | 25.1µM*
OC(CN1CCN(c2ccccc2)CC1)Cn1c2ccccc2c2ccccc21 (stereo not drawn) | . | 31.8% | . | . | . | .
COC(=O)c1ccccc1N/C=C1\CCc2c(c(C)nn2-c2ccccn2)C1=O | . | 2.51µM* | . | . | . | .
CCCCCNCc1ccc(Br)cc1 | . | 13.6% | . | . | . | .
O=C1c2ccccc2C(=O)c2c1ccc(C(=O)O)c2-c1ccc2ccccc2c1 | 3.16µM* | -21.9%[11.4 µM] | -17.9%[11 µM] | -0.9%[11.5 µM] | -2.7%[11.5 µM] | -17.6%[11.4 µM]
O=C(COC(=O)CCC1CCCC1)Nc1ccc(Cl)cn1 | -17.9% | 7.4% | -1.4% | 0.2% | -0.9% | 3.0%
Cc1cc(C)n(-c2nc3sc4c(c3c(=O)[nH]2)CCCC4)n1 | . | 41.4% | . | . | . | .
COc1cc(OC)c(C2CC(=O)N3CN(c4ccccc4)CSC3=C2C#N)cc1OC (stereo not drawn) | 2.8% | 10µM* | -7.6% | -5.3% | -5.6% | ?
N#CC(c1nc2ccccc2nc1N1CCCC1)S(=O)(=O)c1cccs1 (stereo not drawn) | 195.3% | ? | -16.2% | . | ? | 10µM*
COc1cccc(C=Nc2ccc3c(c2)OCCO3)c1O | -1.0% | 4.5%[2.29 µM] | -5.0% | -3.4% | -2.3% | -3.9%
CCN1C(=C2C(=O)c3ccccc3C2=O)C=Cc2ccccc21 | 12.6µM* | -19.8% | -10.9% | -2.6% | -2.8% | -27.6%
Cc1ccc2c(c1)-c1cc(C)nn1C(c1sccc1C)N2 (stereo not drawn) | 11.4% | 3.2% | 25.1µM* | -7.9% | -6.3% | ?
Cc1cnc(CNc2ncnc3ccc(-c4ccc(N(C)C)cc4)cc23)cn1 | 25.1µM* | -1.1% | -20.7% | -2.3% | -3.6% | ?
Cc1ccc(-c2nn(CC(=O)NCCN3CCOCC3)c(=O)c3ccccc23)cc1 | 5.8% | 7.2% | -1.5% | -2.3% | 0.4% | 10.9%
COC(=O)c1ccc(CSc2nc(C(F)(F)F)c3c(c2C#N)CCC3)o1 | ? | -12.4% | 3.4% | ? | -21.1% | 20µM*
CCCCCCC/C=C/C1=CC2(C)CC1(C)C(CCCCCCC)CC2=O (stereo not drawn) | . | . | . | 0.0%[11.5 µM] | -0.3%[11.5 µM] | 2.8%[11.4 µM]
Cc1ccc2nc(C)/c(=N\O)c(C)nc2c1 | . | -8.5% | . | . | . | .
O=c1c(O)c(-c2ccc(O)cc2)oc2cc(O)cc(O)c12 | 31.6µM*! | ? | -6.1% | -2.6% | -7.9% | ?
CCOC(Cn1c(-c2ccc(OC)cc2)nc2ccccc21)OCC | . | 6.0% | . | . | . | .
CC(C)OCCCNC(=O)c1cccs1 | 0.3% | 3.6% | 0.1% | -0.7% | 0.9% | -7.6%
SMILES | Tau filament bind | ALOX15B inhib | Hsp90 Hop PPI | Casp1 inh | Casp7 inh | ALOX15 inhib
Cc1nc2nc(-c3ccc(Cl)cc3)cn2nc1C | . | -6.2% | . | . | . | .
COc1cccc(NC(=O)Nc2cccs2)c1 | -9.2% | . | -21.5% | -7.5% | -14.6% | 20µM*
CCOC(=O)c1cc(-c2ccc(N)cc2)sc1N | 25.1µM* | -12.3%[2.29 µM] | -26.0% | -0.7% | -2.8% | 25.1µM*
O=S(=O)(O)c1cc(N=[N+]([O-])c2cc(S(=O)(=O)O)c3ccccc3c2)cc2ccccc12 | 1.6%[11.4 µM] | -25.9%[11.4 µM] | -12.4%[11 µM] | -1.9%[11.5 µM] | -7.1%[11.5 µM] | 3.98µM*
CCCCc1ccc(-c2nc(N)n[nH]2)cc1 | 7.8% | 13.6% | 0.6% | 0.2% | 0.8% | 10.9%
Cc1cc(O)c(-c2cc(O)c(C)cc2O)cc1O | 0.5%[11.4 µM] | ? | -2.4%[11 µM] | 2.6%[11.5 µM] | -0.2%[11.5 µM] | 1.58µM*
CCOC(=O)c1c(CC(C)C)csc1NC=O | -2.1% | -5.9% | 0.5% | -1.3% | -1.5% | -15.5%
c1coc(CN=C2NC(=NCc3ccco3)c3ccccc32)c1 | 10µM* | 44.3% | -6.3% | -6.7% | 3.8% | -4.9%
C=CC(C)(C)c1[nH]c2ccccc2c1C1=C(O)C(=O)C(c2c[nH]c3c(CC=C(C)C)cccc23)=C(O)C1=O | 31.6µM* | ? | ? | -8.5% | -21.5% | ?
O=[N+]([O-])c1cccc(/C=N\Nc2ccc3ccccc3n2)c1O | 3.16µM* | 42.0%[11.4 µM] | ? | -2.0%[11.5 µM] | 1.0%[11.5 µM] | 46.6%[11.4 µM]
COc1cccc(NC(=O)CSc2nnc(-c3cc(-c4ccccn4)nc4ccccc34)o2)c1 | 25.1µM* | 5.1%[2.29 µM] | -8.3% | -3.9% | 0.3%[0.00368 µM] | 1.2%
O=c1[nH]c2ccccc2c2ccccc12 | -5.7% | -6.0% | -4.3% | -1.4% | 0.2% | 5.3%
Cc1nc2ccccc2c2nc3ccccc3n12 | 10.9% | -1.3% | -1.2% | -1.8% | -0.1% | -24.0%
COc1ccc(C)cc1NC(=O)C1CCCN1S(=O)(=O)c1ccc2c(c1)CCC(=O)N2 (stereo not drawn) | 25.1µM* | 4.8% | -24.3% | -1.2% | -2.1% | 3.3%
COc1ccc(NC(=O)c2cccs2)cc1OC | 8.2% | -6.8% | -4.6% | 0.5% | -1.6% | 5.1%
O=[N+]([O-])c1ccc(Nc2nc3ccccc3s2)cc1 | 3.98µM* | -27.9%[11.4 µM] | -22.6%[11 µM] | -2.3%[11.5 µM] | -0.2%[11.5 µM] | ?
O=C(c1cccc(-n2cnnn2)c1)N1CCOCC1 | -9.3% | 2.6% | 2.1% | 0.2% | 1.1% | 15.6%
Cn1cnnc1SCc1cccc(Br)c1 | . | 4.5% | . | . | . | .
CCOC(=O)CN1C(=O)S/C(=C/c2ccc(N3CCCCC3)o2)C1=O | . | -21.2% | . | . | . | .
CC(C)n1cc(/C=C(\C#N)S(=O)(=O)c2ccccc2)c2ccccc21 | 7.94µM* | -23.0% | 23.8% | . | ? | -15.3%
O=c1cc(CSc2nnc(COc3ccccc3)o2)c2ccccc2[nH]1 | -0.2% | 5.3% | -8.8% | -2.4% | -2.3% | 3.9%
Cc1ccc(C)c(S(=O)(=O)C(C#N)c2nc3ccccc3nc2N2CCOCC2)c1 (stereo not drawn) | -11.9% | -10.6% | 0.0% | . | ? | -15.5%

Source: PubChem BioAssay
